# Data as given in the supplement of paper PMC6555819.
# Assays:
# Assay in all cases: PBM binding z-score (relative to random genomic background probes); higher = stronger binding; sequences stand for … in GC…GCGATTGACAGCGTAGAATGAAGG
# [1] = test system: FXR:RXRa (NR concentration 270 nM, RXRa partner concentration 90 nM)
# How it was run: (§1)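 For binding z-scores, the reference was random background probes on custom Agilent 4×180K protein-binding microarrays. These arrays were incubated 1 h with ligand-free nuclear receptor dimers in PBS pH 7.4, 2% milk, 0.02% Triton X-100, 1 mM DTT, 0.2 mg/mL BSA and 0.4 mg/ml salmon testes DNA. Fluorescence was scanned after antibody detection of each partner (one per run) and regression-normalized.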
# [2] = test system: LXRa:RXRa (NR concentration 270 nM, RXRa partner concentration 90 nM)
# How it was run: as §1
# [3] = test system: LXRa homodimer (NR concentration 270 nM)
# How it was run: as §1
# [4] = test system: LXRb:RXRa (NR concentration 270 nM, RXRa partner concentration 90 nM)
# How it was run: as §1
# [5] = test system: LXRb homodimer (NR concentration 270 nM)
# How it was run: as §1
# [6] = test system: PPARa:RXRa (NR concentration 270 nM, RXRa partner concentration 90 nM)
# How it was run: as §1
# [7] = test system: PPARg:RXRa (NR concentration 180 nM, RXRa partner concentration 90 nM)
# How it was run: as §1
# [8] = test system: PPARg:RXRa 270nM:90nM, anti-RXR (NR concentration 270 nM, RXRa partner concentration 90 nM)
# How it was run: as §1
# [9] = test system: PPARg:RXRa 30nM:10nM, anti-RXR (NR concentration 30 nM, RXRa partner concentration 10 nM)
# How it was run: as §1
# [10] = test system: PPARg:RXRa 90nM:30nM, anti-RXR (NR concentration 90 nM, RXRa partner concentration 30 nM)
# How it was run: as §1
Sequence,PBM binding z-score [1],PBM binding z-score [2],PBM binding z-score [3],PBM binding z-score [4],PBM binding z-score [5],PBM binding z-score [6],PBM binding z-score [7],PBM binding z-score [8],PBM binding z-score [9],PBM binding z-score [10]
CTACCAAGGTGAATAAGGTCGTTGATTACTATTC,1.18,1.3,0.402,1.58,-0.326,2.22,0.631,1.01,0.203,0.602
CTCGAAAGGTCGGTTGAGGTGAGTACACGGATAA,2.34,1.85,-0.128,1.5,-0.0877,2.77,0.546,1.4,0.191,0.951
TCTAGTTGGTCAAAGGTCAGACACTCGAAATGCG,4.59,4.69,2.66,4.41,1.43,5.67,11.3,9.55,11.6,11.6
CGAACTAGTTCATCCAGGACAGTGAATACATTGA,0.527,0.53,0.205,0.693,-0.0526,0.838,0.619,0.145,0.0881,0.329
ATCTCTAGGTAACCGAGTTCAGTGAATGCCGAAC,0.422,0.883,1.08,0.706,0.377,1.44,0.672,1.1,-0.103,0.724
TCATATACGTAATACAGGTGAAAGTCGGCATCTA,1.21,1.13,0.327,1.26,0.782,1.75,1.26,2.79,3.96,3.36
TTCCCAAGGTGAAGGTCGTTGATCCCTCTGTAGA,2.26,2.23,-0.0326,1.74,-0.362,2.26,0.674,1.81,0.663,1.37
TTTGCTAGGTCAGTTGGTCAGCTAACGAGCTGCC,1.15,1.41,0.52,0.404,0.521,1.54,1.1,1.77,-0.172,1.34
CAAACTAGGTCACACAGGTCAAAGTCCGTGCGTA,5.67,5.43,4.2,4.82,0.995,5.71,9.3,7.72,5.14,7.46
ACAGACAGGTGAGTAAAGGTAACTCAGCTGGACG,0.171,0.4,-0.568,-0.0938,-0.506,0.95,1.25,1.64,0.681,1.27
AATACAGGGTCACTCGGCCAGAGTAGGTACGAAT,6.58,5.13,1.19,4.06,1.03,5.6,6.87,5.81,2.53,4.66
TCATATAGGTAAATGCTAGGTGAACGTCCGATCT,0.421,0.682,0.358,0.608,-0.229,1.36,1.09,2.06,3.51,2.65
CGAACTATGTCATTGACAGGACAGTGAATAGTAA,-0.339,-0.306,-0.302,0.00263,-0.414,0.765,0.677,0.347,0.272,0.497
CCTCGGAGGACAGAGGGTCAGAGCTGTCCGCTTT,0.828,0.75,-0.594,0.328,-1.2,1.2,-0.24,0.834,-0.79,-0.115
GCTAGTTGGTCAGTAAAAGGTCATACACCGGTCG,3.17,4.37,5.64,3.93,0.896,4.45,2.95,4.03,2.15,3.55
TGAATGGGGTTATAAGATCAGGGAACGTTGCAAA,3.48,2.4,0.471,4,2,4.74,3.24,3.32,1.77,2.79
GCTAGTTGGTCAGTAAAAGGTCGCACACCGGTCG,0.649,1.35,0.422,1.28,-0.0717,2.31,0.999,2.68,0.448,2.08
ACACACAGGTGATGAAGGTAACTCAGGCTATCAT,-0.0193,0.147,0.256,-0.0371,-0.0459,0.299,0.913,0.223,0.238,0.167
CCTATTAGTTGACCATAAGGGCAATCGAAGCTCG,0.68,0.259,0.71,0.623,0.695,0.456,0.434,0.366,0.122,0.461
CCGACTGGGGCAGAAAGGTTACAATACCATCCGG,0.452,0.428,-0.0734,1.17,-0.707,2.02,1.77,2.68,0.821,2.01
CCTCGGAGGACAGAAGGTCAGGGCTGTCCGCTTT,1.42,1.47,0.0831,1.07,-1.01,2.17,-0.206,1.07,-0.426,0.349
GATGCAGGGTCAAGGCCAGAGTACGCGTATTGAT,6.64,3.82,-0.363,3.54,-0.254,5.74,5.22,4.93,1.79,3.61
TCTGGCAGGCCAGAGGGTCACTCAAGAGGTACGG,1.24,1.09,-0.32,1.08,-0.89,2.4,0.868,1.48,0.732,1.23
CGAACTAGGTGAAGGACAGTGAATCTCCGCACGC,-0.222,-0.234,-0.52,-0.714,-1.01,2.1,3.52,3.2,0.549,2.14
GTAGCAAGGTGAATAGGTCGTTGATGAGTAGGCG,0.435,0.286,-0.884,0.119,-1.35,2.05,0.986,1.48,0.12,0.807
